5 molecules from PubChem BioAssay AID602452 (National Center for Advancing Translational Sciences (NCATS), 2012) can be followed below.

SMILES strings stand for the structures. The source made the active and inactive calls. No rule for the calls is given here.

One test is described as follows: qHTS Assay for Inhibitors of Influenza NS1 Protein Function: SAR Using NS1 and pYES strains. The conditions noted are these: yeast NS1-expressing strain growth, OD at 60 h; stronger effect = higher value. The text has this: Influenza is a world-wide public health problem and emerging forms of the virus have the potential to cause a pandemic of equal or greater magnitude to the outbreaks recorded in 1918, 1957 or 1968. Vaccine development is proceeding and there also exist two classes of anti-influenza compounds. However these therapeutic modalities are neither fully effective nor widely enough available to fulfill global needs. In addition their potential usefulness against newly emergent strains is not known. Efforts are needed to develop novel agents against influenza virus, including broad-spectrum agents. Identification of small molecules that inhibit NS1 function either directly or by interfering with specific cellular pathways may be a key to increasing our defense against the virus.
We have miniaturized and optimized a cell based assay in which NS1 from influenza A is expressed in the budding yeast S. cerevisiae. NS1 is a multi-functional protein that counters the host innate immune response and facilitates viral versus cellular gene expression. Expression of NS1 causes a pronounced slow growth phenotype in yeast due to its intrinsic molecular activities. Small molecules that suppress the slow growth phenotype can be identified by a straightforward growth recovery assay using optical density (OD) as the measurement. The same yeast strain not expressing NS1 was used as positive control in the yeast growth recovery assay.
Hits resulting from the primary screen and other follow-up screens, were tested using the same yeast strain that was used in the primary assay (NS1) but as control, were compared to a strain that lacks NS1 (pYES).
NIH Chemical Genomics Center [NCGC]
NIH Molecular Libraries Probe Centers Network [MLPCN]
Assay Submitter (PI): Daniel Engel, University of Virgina
Strain 9526-6-2 (MATa his3Delta1 leu2Delta0 lys2Delta0 ura3Delta0 pdr1::KanMX4 pdr3::KanMX4) was a gift from Dan Burke. It was derived by tetrad dissection from two parent strains that had been modified by one step gene replacements. The pdr1::KanMX4 was constructed in BY4741 (MATa his3Delta1 leu2Delta0 met15Delta0 ura3Delta0) and the pdr3::KanMX4 was constructed in BY4742 (MATalpha his3Delta1 leu2Delta0 met15Delta0 ura3Delta0). PCR-mediated one-step gene replacements, matings and tetrad dissections were performed as described previously.[i] The strain 9526-6-2/pYES-NS1 was generated by transformation of 9526-6-2 with the plasmid pYES-NS1 and maintained on synthetic complete medium (SC) lacking uracil. For growth experiments and library screening, a single transformed colony was grown overnight, and the cell number was determined by using a Coulter counter (Beckman Coulter Corp.). The cells were diluted to 5 x 10^5 cells/mL in SC lacking uracil and containing raffinose and 2% galactose. A portion of this culture was added to preplated test compounds such that the final dimethyl sulfoxide (DMSO) concentration was 1%. Optical density readings at 600 nm (OD600) were taken using a Thermomax microplate reader (Molecular Devices).
In general terms: In qHTS, concentration-response curves come from the screen itself.
Regarding `COc1cc(-c2ccnc3c2c(C)nn3-c2cccc(C(F)(F)F)c2)ccc1O`, the OD (growth) was 0.366 (active).

With `Cc1ccc(-n2nc(C)c3c(-c4ccc(O)c(O)c4)c(C#N)c(N)nc32)cc1C`, the OD (growth) is 0.515 (active).

As to `COc1cc(-c2c(C#N)c(N)nc3c2c(C)nn3-c2ccc(F)cc2)ccc1O`, the OD (growth) was 0.396 (active).

`Cc1nn(-c2ccc(Cl)cc2)c2nc(N)c(C#N)c(-c3ccc(O)c(O)c3)c12`: the OD (growth) was 0.384 (active).

Regarding `COc1cc(-c2ccnc3c2c(C)nn3-c2ccc(C(F)(F)F)cc2)ccc1O`, the OD (growth) is 0.46 (active).

The same test, now with this note: yeast NS1-expressing strain growth, OD at 60 h; measured here: pYES control strain growth; stronger effect = higher value.
In turn, `COc1cc(-c2ccnc3c2c(C)nn3-c2cccc(C(F)(F)F)c2)ccc1O` came in with an OD (growth) of 0.551.

For `Cc1ccc(-n2nc(C)c3c(-c4ccc(O)c(O)c4)c(C#N)c(N)nc32)cc1C`, the OD (growth) was determined as 0.536.

`COc1cc(-c2c(C#N)c(N)nc3c2c(C)nn3-c2ccc(F)cc2)ccc1O` gave an OD (growth) of 0.591.

`Cc1nn(-c2ccc(Cl)cc2)c2nc(N)c(C#N)c(-c3ccc(O)c(O)c3)c12` came in with an OD (growth) of 0.572.

`COc1cc(-c2ccnc3c2c(C)nn3-c2ccc(C(F)(F)F)cc2)ccc1O` yielded an OD (growth) of 0.56.
